Each compound was assayed on Inhibin beta A chain (activin A) (assay: small molecules binding activin A – biochemical, small-molecule microarray, 635 nm fluorescence scan, primary screen (AID 1107;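 note: mouse activin A protein probed at 4.33 µg/mL on printed slides; score merges bound-protein fluorescence near 667 nm with spot signal-to-noise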)). Details: INHBA, higher = more signal.
With C=CCN1C(=O)[C@@]2(Cc3ccccc3)N=C(c3ccc(OCCCO)cc3)O[C@H]2c2ccccc21 the composite z-score was 0.965. Work on CC(=O)Nc1ccc([C@H]2[C@H](C)CC[C@H]3C(=O)N4[C@@H](CC[C@@H](C)[C@@H]4c4ccc(NC(C)=O)cc4)C(=O)N32)cc1 yielded a composite z-score of 0.213. COc1cc2c(cc1OC)CN(C(=O)[C@@H]1[C@H]3C(=O)O[C@H](c4ccccc4)[C@H](c4ccccc4)N3[C@H](c3ccccc3OCCO)[C@@]13C(=O)Nc1ccccc13)CC2 showed a composite z-score of 0.358. Compound CCOC(=O)C[C@H]1[C@H](OC(=O)Cc2ccc3c(c2)OCO3)[C@@H](NC(=O)c2ccc3ccccc3c2)c2cc(OCCCO)ccc2N1C(=O)Cc1ccc(OC)cc1 has a composite z-score of 0.147. For CO[C@@H]1COC(=O)[C@H](C)NC(=O)CC=C[C@@H](C)[C@H](OC)COC(=O)[C@H](C)NC(=O)CC=C[C@H]1C, the composite z-score was 0.136. Work on CO[C@H]1COC(=O)CC=C[C@H](C)COC(=O)[C@@H](OCc2ccccc2)C=C[C@@H]1C yielded a composite z-score of 0.924. Compound CCCC[C@@H]1C[C@H]1[C@@H](NC(=O)c1ccccc1)c1ccccc1C(F)(F)F has a composite z-score of 0.616. Work on CO[C@@H]1COC(=O)[C@H](C)NC(=O)CC=C[C@@H](C)[C@H](NS(=O)(=O)c2ccc(C)cc2)COC(=O)CC=C[C@@H]1C yielded a composite z-score of -0.204. In the case of CC(=O)NCCCC[C@@H]1NC(=O)[C@H]2C[C@@H](C(=O)NCCCCCCN(C)C)[C@@H](c3cccc(OCCO)c3)N2C1=O, the composite z-score is reported as 0.298. For NC(=O)NCC#Cc1ccc2c(c1)[C@]1(C(=O)N2)[C@H](c2ccccc2OCCO)N2[C@H](c3ccccc3)[C@H](c3ccccc3)OC(=O)[C@H]2[C@@H]1C(=O)N1CCN(c2ncccn2)CC1, the composite z-score was 1.25. With C[C@]1(C(=O)NCc2ccccc2)c2ccccc2C(=O)N(Cc2cc(C(F)(F)F)cc(C(F)(F)F)c2)[C@H]1c1ccc(CO)cc1 the composite z-score was 0.856. In the case of C=C(COC)/C(=C/C[C@@H](OC(C)=O)c1cccc(OCCO)c1)c1cc(C(=O)OC)ccc1OC, the composite z-score is reported as 0.971. COC(=O)[C@H]1[C@@H]2COc3ccccc3[C@H]2N[C@H]1C(=O)OC showed a composite z-score of 0.0992. For CCc1cccc(NC(=O)O[C@H]2[C@H](OC(=O)Nc3ccccc3)[C@@H](OC(=O)Nc3ccccc3)[C@@H](OC)O[C@@H]2CO)c1, the composite z-score was 0.451. With C=CCN1C(=O)[C@]2(O[C@H](CCn3cc(CCO)nn3)[C@@H]([Si](C)(C)c3ccc(OC)cc3)[C@@H]2C)c2cc(NC(=O)c3ccc(OC)cc3)ccc21 the composite z-score was 1.63. In the case of C=C(COC)/C(=C/C[C@H](OC(C)=O)c1ccc(OCCO)cc1)c1cnc2ccccc2c1, the composite z-score is reported as 1.8. [N-]=[N+]=NCc1ccccc1C[C@]1(C(=O)N2CCCCC2)N=C(c2ccc(OCCCO)cc2)O[C@H]1c1ccccc1CN=[N+]=[N-] was tested, and the composite z-score was 0.212. CO[C@H]1O[C@H](CO)[C@@H](OC(=O)Nc2ccccc2)[C@H](OC(=O)Nc2ccc3c(c2)OCO3)[C@@H]1OC(=O)Nc1ccc2c(c1)OCO2 gave a composite z-score of 0.794. Compound CCOC(=O)C1=C[C@@H](c2ccccc2)N(S(=O)(=O)c2ccc(C)cc2)[C@H]1c1ccc(F)cc1 has a composite z-score of 0.589. CCCC=C(CCC)[C@@H](NC(=O)c1ccc(C(F)(F)F)cc1)c1ccccc1 showed a composite z-score of 0.0953. In the case of COC(=O)C[C@H]1O[C@]2(C(=O)N(Cc3ccccc3)c3ccc(I)cc32)[C@@H](C)[C@@H]1[Si](C)(C)c1ccc(OC)cc1, the composite z-score is reported as 0.413. With CCC(=O)[C@]12O[C@@]3([C@@H]4C(=O)OCC[C@@H]41)N(CC)C(C)=C(C(=O)OC)[C@@H](c1ccccc1)N3C2=O the composite z-score was 1.7. With COCCOC(=O)N1C(=O)[C@@]2(c3cc(C#CC4=CCCCC4)ccc31)[C@H](c1ccc(O)cc1)N1[C@H](c3ccccc3)[C@H](c3ccccc3)OC(=O)[C@H]1[C@@H]2C(=O)N1CCCCCCC1 the composite z-score was 1.6. With O=C(CS)NCCCCCNC(=O)[C@H]1C[C@H]2C(=O)N3CCC[C@H]3C(=O)N2[C@H]1c1ccc(O)cc1 the composite z-score was 0.594. In the case of CSCC[C@@H]1NC(=O)CC=C[C@@H](C)COC(=O)[C@H](CCSC)NC(=O)CC=C[C@@H](C)COC1=O, the composite z-score is reported as -0.149. With COCCOC(=O)N1C(=O)[C@@]2(c3cc(C#CCNC(N)=O)ccc31)[C@H](C(=O)N1CCCCCCC1)[C@H]1C(=O)O[C@H](c3ccccc3)[C@H](c3ccccc3)N1[C@@H]2c1ccccc1OCCO the composite z-score was 1.33. Compound O=C1O[C@H](c2ccccc2)[C@H](c2ccccc2)N2[C@H]1[C@@H](C(=O)Nc1nc3ccccc3s1)[C@]1(C(=O)Nc3ccc(C#CC4(O)CCCCCC4)cc31)[C@H]2c1ccc(O)cc1 has a composite z-score of 0.357. Work on CC[C@H]1C2=C3C(CC[C@H]4C(OC)OC[C@](C)([C@@H]34)N(C(=O)OC(C)(C)C)C2)C(CO)C1CO (stereo partly specified) yielded a composite z-score of 0.828. With CC(C)(C)OC(=O)CC[C@@]1(C(=O)NCc2ccccc2)N=C(c2ccc(OCCCO)cc2)O[C@@H]1c1ccccc1 the composite z-score was 0.119. Work on CC(C)[Si](OCC[C@H]1O[C@]2(C(=O)N(Cc3ccccc3)c3ccccc32)[C@@H](C)[C@@H]1[Si](C)(C)O)(C(C)C)C(C)C yielded a composite z-score of 0.438. With C[C@H]1COC(=O)[C@H](Cc2ccccc2)NC(=O)[C@@H](C)COC(=O)[C@H](Cc2ccccc2)NC1=O the composite z-score was -0.687. With COc1ccc([Si](C)(C)[C@H]2[C@H](CC(=O)N3Cc4ccccc4C[C@H]3CO)O[C@@]3(C(=O)N(Cc4cccc(N5CCOC5=O)c4)c4ccccc43)[C@@H]2C)cc1 the composite z-score was 0.923. CO[C@H]1COC(=O)[C@@H](OCc2ccccc2)C=C[C@H](C)[C@@H](OC)COC(=O)[C@H](OCc2ccccc2)C=C[C@@H]1C was tested, and the composite z-score was -0.381. With C=C(COC)C(=O)CC[C@H](OC(=O)c1ccccc1-c1ccccc1C(=O)O)c1cccc(OCCO)c1 the composite z-score was 1.01. Compound Cc1ccc(S[C@]2(C(=O)O)CC(=O)N(Cc3ccccc3)[C@@H]2c2ccc(CO)cc2)cc1 has a composite z-score of 1.04. O=C(O)[C@@H]1Cc2c([nH]c3ccccc23)[C@@H](c2ccccc2)N1 gave a composite z-score of -0.332.

Source: PubChem BioAssay
